From the supplement of paper PMC3545927
The list shows a part of the results. The hit rate among all sequences tested is not known here.

Target: furin, P09958
Test: furin cleavage Z-score vs untreated control; higher = more cleavage, active = 3.5 or more, inactive = 1 or less, 8 variable residues between constant flanks
Method in brief: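 Purified furin cleaved 8-mer peptides that were fused to a cDNA oligonucleotide and held on magnetic beads by their N-terminus. Each 0.01 ml reaction used a 1:10 enzyme:substrate ratio in 50 mM HEPES pH 7.5 with CaCl2 and NaCl and ran 7.5, 15 or 30 min. Released DNA was adapter-tagged by PCR and sequenced, and read counts gave abundance. The cleavage Z-score came from log counts against furin-free reactions, lowess-adjusted and scaled by median absolute deviation.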

Chain of furin, P09958 (P09958 whole entry): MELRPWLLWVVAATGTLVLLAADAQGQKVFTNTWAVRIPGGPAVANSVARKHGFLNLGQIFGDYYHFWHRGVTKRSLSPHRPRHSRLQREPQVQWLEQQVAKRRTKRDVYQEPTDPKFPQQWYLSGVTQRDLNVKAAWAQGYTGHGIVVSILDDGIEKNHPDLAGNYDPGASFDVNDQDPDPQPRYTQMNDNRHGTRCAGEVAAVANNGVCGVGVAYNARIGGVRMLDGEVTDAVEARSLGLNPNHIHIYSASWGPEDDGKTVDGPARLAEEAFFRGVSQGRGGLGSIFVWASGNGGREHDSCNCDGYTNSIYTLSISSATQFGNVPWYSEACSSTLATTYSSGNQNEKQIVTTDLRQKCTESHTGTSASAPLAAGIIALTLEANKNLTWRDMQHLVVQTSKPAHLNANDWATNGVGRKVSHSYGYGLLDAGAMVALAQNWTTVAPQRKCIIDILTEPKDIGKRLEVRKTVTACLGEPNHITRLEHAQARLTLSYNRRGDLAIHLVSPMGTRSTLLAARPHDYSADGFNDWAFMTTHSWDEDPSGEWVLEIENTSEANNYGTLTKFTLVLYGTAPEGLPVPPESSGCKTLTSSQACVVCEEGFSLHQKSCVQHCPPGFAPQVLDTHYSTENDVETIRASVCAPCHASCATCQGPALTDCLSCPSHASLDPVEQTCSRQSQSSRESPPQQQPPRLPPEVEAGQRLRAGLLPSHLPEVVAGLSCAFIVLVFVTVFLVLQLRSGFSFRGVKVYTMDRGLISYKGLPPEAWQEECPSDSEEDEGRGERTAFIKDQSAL

B1: FS-2813 (peptide)
chain: CARSQRSEERAGNASASA
7.5 min
  furin cleavage Z-score: -1.38 (inactive)
15 min
  furin cleavage Z-score: -0.785 (inactive)
30 min
  furin cleavage Z-score: 0.605 (inactive)

B2: FS-2096 (peptide)
chain: CARTRREAPRAGNASASA
7.5 min
  furin cleavage Z-score: 11.6 (active)
15 min
  furin cleavage Z-score: 11.4 (active)
30 min
  furin cleavage Z-score: 9.47 (active)

B3: FS-2835 (peptide)
chain: CARTRRPGEPAGNASASA
7.5 min
  furin cleavage Z-score: -0.179 (inactive)
15 min
  furin cleavage Z-score: 0.383 (inactive)
30 min
  furin cleavage Z-score: 0.174 (inactive)

B4: FS-2665 (peptide)
chain: CARFRRQDVRAGNASASA
7.5 min
  furin cleavage Z-score: 3.01
15 min
  furin cleavage Z-score: 3.49
30 min
  furin cleavage Z-score: 4.11 (active)

B5: FS-2191 (peptide)
chain: CARTRRYTLFAGNASASA
7.5 min
  furin cleavage Z-score: 2.37
15 min
  furin cleavage Z-score: 3.82 (active)
30 min
  furin cleavage Z-score: 4.23 (active)

B6: FS-2090 (peptide)
chain: CARSRRLQQRAGNASASA
7.5 min
  furin cleavage Z-score: -1.41 (inactive)
15 min
  furin cleavage Z-score: -1.28 (inactive)
30 min
  furin cleavage Z-score: -0.156 (inactive)

B7: FS-3237 (peptide)
chain: CARSRRSEERAGNASASA
7.5 min
  furin cleavage Z-score: 6.2 (active)
15 min
  furin cleavage Z-score: 7.41 (active)
30 min
  furin cleavage Z-score: 5.66 (active)

B8: HC927 (peptide)
chain: CAAETTVRLRAGNASASA
7.5 min
  furin cleavage Z-score: 0.749 (inactive)
15 min
  furin cleavage Z-score: -0.382 (inactive)
30 min
  furin cleavage Z-score: 0.0108 (inactive)

B9: FS-2899 (peptide)
chain: CARCVRICSKAGNASASA
7.5 min
  furin cleavage Z-score: 1.54
15 min
  furin cleavage Z-score: -0.229 (inactive)
30 min
  furin cleavage Z-score: -0.326 (inactive)

B10: HC2489 (peptide)
chain: CASYPCSAHLAGNASASA
7.5 min
  furin cleavage Z-score: 0.414 (inactive)
15 min
  furin cleavage Z-score: -1.17 (inactive)
30 min
  furin cleavage Z-score: 1.74

B11: HC1200 (peptide)
chain: CATFALWRVSAGNASASA
7.5 min
  furin cleavage Z-score: -1.06 (inactive)
15 min
  furin cleavage Z-score: -0.9 (inactive)
30 min
  furin cleavage Z-score: -0.368 (inactive)

B12: HC2005 (peptide)
chain: CAVLCCSMSYAGNASASA
7.5 min
  furin cleavage Z-score: 0.0781 (inactive)
15 min
  furin cleavage Z-score: 1.47
30 min
  furin cleavage Z-score: 0.67 (inactive)

B13: FS-1878 (peptide)
chain: CADFVRSITPAGNASASA
7.5 min
  furin cleavage Z-score: -0.721 (inactive)
15 min
  furin cleavage Z-score: -0.817 (inactive)
30 min
  furin cleavage Z-score: -2.11 (inactive)

B14: FS-2369 (peptide)
chain: CARRFRSVPRAGNASASA
7.5 min
  furin cleavage Z-score: -0.464 (inactive)
15 min
  furin cleavage Z-score: 0.0993 (inactive)
30 min
  furin cleavage Z-score: 0.454 (inactive)

B15: FS-2141 (peptide)
chain: CARFYRYMGRAGNASASA
7.5 min
  furin cleavage Z-score: 0.0635 (inactive)
15 min
  furin cleavage Z-score: 0.964 (inactive)
30 min
  furin cleavage Z-score: -0.333 (inactive)

B16: FS-2667 (peptide)
chain: CARFRRSVPRAGNASASA
7.5 min
  furin cleavage Z-score: 8.62 (active)
15 min
  furin cleavage Z-score: 7.98 (active)
30 min
  furin cleavage Z-score: 7.02 (active)

B17: FS-2926 (peptide)
chain: CARFRKAYKPAGNASASA
7.5 min
  furin cleavage Z-score: 0.349 (inactive)
15 min
  furin cleavage Z-score: -0.617 (inactive)
30 min
  furin cleavage Z-score: -0.661 (inactive)

B18: EK4 (peptide)
chain: CATFHKAEYRAGNASASA
7.5 min
  furin cleavage Z-score: -1.71 (inactive)
15 min
  furin cleavage Z-score: -2.3 (inactive)
30 min
  furin cleavage Z-score: -0.599 (inactive)

B19: FS-1702 (peptide)
chain: CARFRRAANRAGNASASA
7.5 min
  furin cleavage Z-score: 7.75 (active)
15 min
  furin cleavage Z-score: 10.5 (active)
30 min
  furin cleavage Z-score: 7.34 (active)

B20: FS-3094 (peptide)
chain: CARSRRRSGRAGNASASA
7.5 min
  furin cleavage Z-score: 1.03
15 min
  furin cleavage Z-score: 0.486 (inactive)
30 min
  furin cleavage Z-score: 1.5

B21: FS-1854 (peptide)
chain: CARFRRSETPAGNASASA
7.5 min
  furin cleavage Z-score: 6.5 (active)
15 min
  furin cleavage Z-score: 5.93 (active)
30 min
  furin cleavage Z-score: 5.18 (active)

B22: FS-2818 (peptide)
chain: CARSRRQDVRAGNASASA
7.5 min
  furin cleavage Z-score: 1.35
15 min
  furin cleavage Z-score: 3.52 (active)
30 min
  furin cleavage Z-score: 2.66

B23: FS-1890 (peptide)
chain: CARERRSEEPAGNASASA
7.5 min
  furin cleavage Z-score: -0.884 (inactive)
15 min
  furin cleavage Z-score: 3.45
30 min
  furin cleavage Z-score: 0.678 (inactive)
